Bioassay records from PubChem BioAssay.
The list is not random: actives were taken first. Their share in the collection is about 1.6%.
HTR5A ag: HTR5A agonists in luminescence cell assay, primary screen, counter-screen for OPRM1-OPRD1 heterodimer agonist project, full-deck HTS; 0.61% of 340,000 active; activation, % at 9.3 µM; cell-based; 5-hydroxytryptamine receptor 5A (Homo sapiens), P47898; in the data active means activation mostly above about 9.5%, no sharp cut-off; inactive means mostly below about 7.6%
Target sequence (P47898 whole entry, looked up): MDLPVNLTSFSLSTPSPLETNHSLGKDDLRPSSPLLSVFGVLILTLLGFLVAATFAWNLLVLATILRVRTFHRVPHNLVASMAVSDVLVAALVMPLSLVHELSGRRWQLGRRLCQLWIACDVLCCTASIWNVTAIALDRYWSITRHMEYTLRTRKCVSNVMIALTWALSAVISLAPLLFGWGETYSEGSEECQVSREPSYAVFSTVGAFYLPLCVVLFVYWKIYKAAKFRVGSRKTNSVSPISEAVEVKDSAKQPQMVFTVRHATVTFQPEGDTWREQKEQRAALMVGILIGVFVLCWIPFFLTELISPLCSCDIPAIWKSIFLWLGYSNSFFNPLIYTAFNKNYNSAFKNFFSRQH
PolyA inh: polyadenylation inhibitors in yeast reporter cells, primary screen, luminescence, S. cerevisiae; S. cerevisiae SKY197-pL101 polyadenylation reporter, beta-gal luminescence; efflux-impaired pdr1/pdr3 knockout yeast; score 100 = 6 SD above DMSO; activity score, % at 12 µM; 0.02% of 300,000 active;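 active means lowest replicate activity score at least 50, where 100 means six control SD above control mean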;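 further: yeast exposed to compound for 9 h at 30 °C; higher score means more reporter readthrough which indicates perturbed polyadenylation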
OPRM1-OPRD1 ag: agonists of OPRM1-OPRD1 heterodimerization, primary screen, cell-based, luminescence. Mu-type opioid receptor (Homo sapiens) + Delta-type opioid receptor (Homo sapiens), …. cells. activation, % at 9.3 µM. 0.3% of 340,000 active. AID 504326, 2011; in the data active means activation above about 18%
MOR-DOR inv ag: inverse agonists of MOR-DOR heterodimerization, primary screen, cell-based, luminescence; Mu-type opioid receptor (Homo sapiens) + Delta-type opioid receptor (Homo sapiens), …; cell-based MOR-DOR heterodimer luminescence, inverse agonism; inhibition, % at 9.3 µM; 0.21% of 340,000 active; in the data active means inhibition above about 22%, passing the limit was not always enough
NALP1 yeast inh: NALP1 inflammasome inhibitors in reconstituted yeast, colorimetric, S. cerevisiae, triplicate retest; S. cerevisiae NALP1/ASC/caspase-1 growth, X-gal OD620, 72 h; inhibition, % at 10 µM; 0.61% of 280,000 active; AID 2071, 2009; in the data active means inhibition mostly above about 24%, no sharp cut-off; inactive means mostly below about 32%
HTR5A inv ctr: HTR5A inverse agonists in luminescence cell assay, primary screen, counter-screen for OPRM1-OPRD1 heterodimer inverse agonist project, full-deck HTS; HTR5A cell line, inverse agonism; AID 504634, 2011; inhibition, % at 9.3 µM; 0.083% of 340,000 active; 5-hydroxytryptamine receptor 5A (Homo sapiens), P47898; in the data active means inhibition mostly above about 23%, no sharp cut-off; inactive means mostly below about 18%
Hits are given with their value; n = inactive; x = no result given.

SMILES | HTR5A ag | PolyA inh | OPRM1-OPRD1 ag | MOR-DOR inv ag | NALP1 yeast inh | HTR5A inv ctr
CCOc1cc(C(=O)N/N=C/c2ccsc2)cc(OCC)c1OCC | 14.0 | n | n | n | n | n
O=C(c1ccc2c3c(cccc13)CC2)C1CCCN(C(=O)c2ccc(=O)[nH]c2)C1 (stereo unspecified) | 13 | n | n | n | n | n
O=C(NCCCNC(=O)c1cc(Cl)ccc1Cl)c1ccco1 | n | n | n | n | n | n
CC1C(=O)C(C)C(c2cccc(Br)c2)NC1c1cccc(Br)c1 (stereo unspecified) | n | n | n | n | n | n
COCCN1C=C2C(=O)C(C)(OC(=O)c3cccs3)C(=O)C=C2C=C1CCCC(=O)OC (stereo unspecified) | 14 | n | n | n | x | n
CCCCS(=O)(=O)N1CCCC(C(=O)Nc2ccc3c(c2)CCC3)C1 (stereo unspecified) | n | n | n | n | 27 | n
COc1cccc(C2C=C(c3ccc(Br)s3)Nc3ncnn32)c1OC (stereo unspecified) | n | n | n | n | n | n
CCOc1cc(CNc2ccccc2)cc(Br)c1OCc1ccc(F)cc1 | n | n | n | n | 43 | n
COc1ccc(C(=O)N/C(=C/c2cccnc2)C(=O)N2CCCCCC2)cc1OC | 8.8 | n | n | n | n | n
C(C#CCCCCCCCCC[n+]1ccccc1)#CCCCCCCCCC[n+]1ccccc1 | n | n | n | n | 82 | n
C/C(=N\OCC(=O)NC12CC3CC(CC(C3)C1)C2)c1cc2ccccc2o1 | n | n | n | n | n | n
CCOc1ccc(S(=O)(=O)NCC2(N3CCCCC3)CCCCC2)cc1 | n | x | n | n | x | n
CC(Sc1nnc(-c2ccco2)n1C)C(=O)NC1CCCC1 (stereo unspecified) | n | x | n | n | x | n
CCOC(=O)C1CCCN(C(=O)CCn2nnnc2CN2CCOCC2)C1 (stereo unspecified) | n | n | n | n | 34.7 | n
Cc1ccc(C(C[N+](=O)[O-])c2c(-c3ccccc3O)[nH][nH]c2=O)cc1 (stereo unspecified) | n | n | n | n | 114 | n
Cc1ccc(-c2nc3ncccn3c2Nc2ccc3c(c2)OCCO3)cc1 | 10 | n | n | n | n | n
CCOc1cc(N2CCOCC2)c(OCC)cc1NC(=O)CN1CCC(Cc2ccccc2)CC1 | 12 | n | n | n | n | n
Cc1ccc(NC(=O)C(Nc2ccccc2)c2ccccc2)cc1 (stereo unspecified) | n | n | n | n | x | n
CCN1C(=O)[C@H]2[C@@H](c3ccc(-c4ccccc4)c(OC)c3)N[C@@](CC(C)C)(C(=O)OC)[C@H]2C1=O | n | x | n | n | x | n
COC(=O)/C=C1/N/C(=N\c2nc(C)cc(C)n2)N(c2ccc(Cl)cc2)C1=O | n | n | n | n | n | n
O=C(Cn1c(=O)oc2ccccc21)NCCc1ccccc1Cl | n | n | n | n | 42 | n
CN(C)CCC1c2ccc(Cl)cc2CCc2cccnc21 (stereo unspecified) (tested in a mixture with another compound) | n | n | n | n | 40 | n
COc1ccc2c(c1)[nH]c1c(=O)n(/N=C/C3C(C)C=C(C)CC3C)c(=O)[nH]c12 (stereo unspecified) | n | n | n | n | n | n
COc1ccc2[nH]cc(CCn3ccc(=O)c(C)c3C)c2c1 | 11 | n | n | n | n | n
COC(=O)CCCC1=CC2=CC(=O)C(C)(OC(=O)c3cccs3)C(=O)C2=CN1CCN1CCOCC1 (stereo unspecified) | n | n | n | n | x | n
SMILES | HTR5A ag | PolyA inh | OPRM1-OPRD1 ag | MOR-DOR inv ag | NALP1 yeast inh | HTR5A inv ctr
Cc1nnc(SCc2cc([N+](=O)[O-])cc3c2OCOC3)[nH]c1=O | n | n | n | n | n | n
Cc1ccc2c(Cl)c(C)c(N3CCCCC3)nc2n1 | n | n | n | n | 46 | n
O=C(CSc1ccc(Cl)cc1)NN=C1CCCCCC1 | 12 | n | n | n | n | n
CNC(=O)Nc1cccc2cccnc12 | n | n | n | n | 44 | n
CC(NC(=O)CCc1c[nH]c2ccccc12)c1ccccc1 (stereo unspecified) | n | n | n | n | n | n
NC1=CC(=O)c2cccc3cccc1c23 | x | n | x | x | n | x
O=C(O)c1cccc(N/N=C/c2cc(Br)cc(Br)c2O)c1 | n | n | n | n | n | n
O=C1/C(=C/c2cccnc2)CCC/C1=C\c1cccnc1 | x | x | x | x | 77.6 | x
CN(C)S(=O)(=O)c1cccc(COC(=O)CCNC(=O)c2ccc([N+](=O)[O-])cc2)c1 | n | x | n | n | x | n
Cc1cc(S(=O)(=O)Nc2cc(C)c(O)c(C)c2)c(C)s1 | n | n | n | n | 40 | n
